We go through 40 compounds from PubChem BioAssay (NCATS).

Structures are written as SMILES. Inconclusive results are not listed. Where a call stands in place of a potency, no number is given. The source made the active and inactive calls. The call rests on the fitted dose curve; in most records, active means well fitted cell-killing curve with a large enough effect; inconclusive means small, poorly fitted or top-dose-only effect; inactive means flat fitted curve, though single readings scatter.
Potency means the concentration at half of the fitted maximal effect.

The assay in a line: Cell Viability - NIH 3T3 (AID 541). Further: nearly all actives have a fitted effect of over 25% in size. To be noted: NIH 3T3 cell viability, qHTS; activity change, negative = cytotoxicity: at 92.2 µM (top of the series). The text has this:
NIH Chemical Genomics Center [NCGC]
NIH Molecular Libraries Screening Centers Network [MLSCN]
National Institutes of Environmental Health Sciences [NIEHS]
National Toxicology Program [NTP]
We have developed a 1536-well cell-based assay for quantitative high throughput screening (qHTS) against a number of cell lines to determine in vitro cytotoxicity of small molecules. This particular assay uses the NIH 3T3 fibroblast cell line which is established from NIH Swiss mouse embryo.
NCGC Assay Protocol Summary:
The CellTiter-Glo luminescent cell viability assay (Promega) is a homogeneous method to measure the number of viable cells in culture. The end point readout of this assay is based on quantitation of intracellular ATP, an indicator of metabolic activity, using the luciferase reaction. Luciferase catalyzes the oxidation of beetle Luciferin to oxyluciferin and light in the presence of ATP. The luminescent signal is proportional to amount of ATP present.
Using the CellTiter-Glo luminescent cell viability assay, the amount of cellular ATP was measured in the NIH 3T3 cell line with complete culture medium following compound treatment for 40 hours. The assay was performed in opaque white Kalypsys 1536-well plates. In the screen, tamoxifen and doxorubicin were used as positive controls. Library compounds were measured for their ability to cause acute toxicity in the cell line, as reflected by a decrease in intracellular ATP levels, in a concentration-dependent manner. […] AC50 values were determined from concentration-response data modeled with the standard Hill equation.
qHTS protocol for CellTiter Glo NIH 3T3 cellular assay
[Step] [Parameter] [Value] [Description]
1. Reagent; 5 uL; 1000 NIH 3T3 cells/well
2. Time; 5 hr; 37 °C incubation
4. Controls; 23 nL; Tamoxifen 0.34 uM to 100 uM & Doxorubicin 0.02 nM to 100 uM
5. Time; 40 hr; 37 °C incubation
6. Reagent; 5 uL; CellTiter Glo reagent
7. Time; 20 min; Room Temperature
8. Detection; Luminescence; Viewlux plate reader
Keywords: cell viability, cytotoxicity, NIH 3T3 cell line, luminescence, NTPHTS, NTPHTS_NCGC, NIEHS, EPA, DSSTox, MLSMR, MLSCN, NIH Roadmap, qHTS, NCGC
A general note: In qHTS, concentration-response curves come from the screen itself.
With `CCN(CC)CCO`, the Potency entry was “inactive”. For `Clc1cccc2ccccc12`, the Potency entry was “inactive”.

With `O=Cc1ccc(Cl)cc1Cl`, the Potency result was “inactive”.

Take `Nc1ccc(Cl)c(Cl)c1`: the Potency result was “inactive”. Regarding `OCCOCCO`, the Potency entry was “inactive”. For the compound `COC(=O)Nc1nc2ccccc2[nH]1`, the Potency was 6.31 µM (active).

`Nc1cccc2ccccc12`: the Potency entry is “inactive”. Take `CCC#N`: the Potency entry is “inactive”.

Consider `C=CC(=O)OCCN(C)C`, for which the Potency entry is “inactive”. On to `CCSC(=O)N1CCCCCC1`, for which the Potency result was “inactive”. Turning to `CCCCCc1cc(O)cc(O)c1`, the Potency entry is “inactive”. As to `CCC[N+](=O)[O-]`, the Potency result was “inactive”.

Regarding `Nn1cnnc1`, the Potency entry is “inactive”. In the case of `O=C(O)c1cc(Cl)ccc1Cl`, the Potency result is “inactive”. For `Cl/C=C\Cl`, the Potency entry was “inactive”. `C=C(Cl)CCl`: the Potency entry was “inactive”.

Take `Cc1ccc(N)cc1C`: the Potency entry is “inactive”. Consider `C=CC(=O)OCC(C)C`, for which the Potency result was “inactive”.

For `[O-][Cl+]O`, the Potency entry is “inactive”.

For the compound `Cc1ccccc1[N+](=O)[O-]`, the Potency entry is “inactive”. Regarding `ClP(Cl)(Cl)(Cl)Cl`, the Potency entry is “inactive”. Turning to `CCCCCCCCCCCOC(=O)c1ccccc1C(=O)OCCCCCCCCCCC`, the Potency result is “inactive”. As for `CN(C)c1ccc(N)cc1`, the activity change, negative = cytotoxicity was -87% (active). On to `CC(C)[N+](=O)[O-]`, for which the Potency entry was “inactive”. For the compound `CC(Cl)(Cl)Cl`, the Potency entry was “inactive”.

`Nc1cc(Cl)cc(C(=O)O)c1Cl`: the Potency entry was “inactive”. With `CCCCC#N`, the Potency result was “inactive”. Same read-out and setting: then `CCCCC(CC)COC(=O)c1ccc(C(=O)OCC(CC)CCCC)c(C(=O)OCC(CC)CCCC)c1` (stereo not given), with “inactive”.

With `ClC(Br)Br`, the Potency result was “inactive”. As for `Oc1ccc(Cl)c(Cl)c1Cl`, the Potency entry was “inactive”. Same read-out and setting: the entry for `Nc1ccc(Cc2ccc(N)cc2)cc1` is “inactive”; for `CCOP(=S)(OCC)Oc1nc(Cl)c(Cl)cc1Cl` it is “inactive”; for `ClCCBr` it is “inactive”. Turning to `S=C1NCCN1`, the Potency entry was “inactive”. For the compound `ClCCOCOCCCl`, the Potency entry is “inactive”. Consider `C/C=C/CC#N`, for which the Potency entry is “inactive”. With `Oc1c(Cl)cccc1Cl`, the Potency entry is “inactive”.

On to `Brc1cccc(-c2ccccc2)c1`, for which the Potency entry is “inactive”.

Turning to `OCC(Cl)CCl` (stereo not given), the Potency result is “inactive”. For the compound `C/C=C/C=O`, the Potency entry is “inactive”.
